Calls of active or inactive are those of the source. Calls follow the shape of the full dose curve.

What all share (assay): Confirmatory Screen for Target Class Profiling of Small Molecule Inhibitors of Methyltransferases (AID 1745852); as to activity change, negative = inhibition: % is scaled to controls: 0 for no effect and ±100 for the full control effect
In experiment [1] the target is Catechol O-methyltransferase (Homo sapiens) (UniProt P21964). The following applies: MTase-Glo luminescence, SAH detection, recombinant enzyme; measured here: COMT max response; stronger effect = lower value.
Sequence of Catechol O-methyltransferase (Homo sapiens) (P21964 whole entry, looked up): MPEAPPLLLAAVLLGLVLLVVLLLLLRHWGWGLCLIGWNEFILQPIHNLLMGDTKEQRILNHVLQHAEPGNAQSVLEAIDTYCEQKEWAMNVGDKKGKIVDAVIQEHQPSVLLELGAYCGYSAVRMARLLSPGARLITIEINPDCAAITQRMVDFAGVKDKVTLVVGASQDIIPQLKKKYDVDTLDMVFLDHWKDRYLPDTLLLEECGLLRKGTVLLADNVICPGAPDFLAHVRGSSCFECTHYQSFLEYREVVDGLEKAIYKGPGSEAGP
In experiment [2] the target is Guanidinoacetate N-methyltransferase (Homo sapiens) (UniProt Q14353). To be noted: MTase-Glo luminescence, SAH detection, recombinant enzyme; activity change, negative = inhibition: at 57.3 µM (top of the series) unless noted; series mostly up to 57.3 µM.
Experiment [3] has as its target Nicotinamide N-methyltransferase (Homo sapiens) (UniProt P40261). The following applies: MTase-Glo luminescence, SAH detection, recombinant enzyme; measured here: NNMT max response; stronger effect = lower value.
Experiment [4] deals with Phenylethanolamine N-methyltransferase (Homo sapiens) (UniProt P11086). The following applies: MTase-Glo luminescence, SAH detection, recombinant enzyme; measured here: PNMT max response; stronger effect = lower value.
Sequence of Phenylethanolamine N-methyltransferase (Homo sapiens) (P11086 whole entry, looked up): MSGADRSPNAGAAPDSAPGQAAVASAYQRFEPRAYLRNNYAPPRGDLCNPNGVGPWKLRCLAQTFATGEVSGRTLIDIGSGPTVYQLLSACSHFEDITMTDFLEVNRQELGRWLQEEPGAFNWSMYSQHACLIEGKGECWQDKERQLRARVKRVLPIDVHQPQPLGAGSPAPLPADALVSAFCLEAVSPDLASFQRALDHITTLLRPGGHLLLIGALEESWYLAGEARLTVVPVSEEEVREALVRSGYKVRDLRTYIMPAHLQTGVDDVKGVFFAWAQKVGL
Potency is read from the fitted curve at half-maximal effect.

Sequence of Nicotinamide N-methyltransferase (Homo sapiens) (P40261 whole entry, looked up): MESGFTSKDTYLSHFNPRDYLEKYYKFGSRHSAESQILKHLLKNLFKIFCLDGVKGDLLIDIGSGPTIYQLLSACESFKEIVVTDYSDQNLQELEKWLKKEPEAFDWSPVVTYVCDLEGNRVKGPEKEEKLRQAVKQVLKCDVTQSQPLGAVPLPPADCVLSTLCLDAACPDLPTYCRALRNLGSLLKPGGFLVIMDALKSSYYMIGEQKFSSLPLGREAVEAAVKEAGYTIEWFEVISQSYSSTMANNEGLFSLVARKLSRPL

For the compound `CN(C)CCCn1cc(C2=C(c3c[nH]c4ccccc34)C(=O)NC2=O)c2ccccc21`, the activity in experiment [1] is -45.6%; in experiment [3] it was -41.3%; in experiment [4], -44.4%. In experiment [2], the Potency was 27.1 µM (active).

Consider `CCCCCCCOc1cc2c(cc1/C(C)=C/c1ccc(C(=O)O)cc1)C(C)(C)CCS2(=O)=O`, for which the activity in experiment [1] was -11.5%; in experiment [3], -71.1%; in experiment [4] it was -11.4%. The Potency in experiment [2] is 27.1 µM (active).

Consider `C=C1C(=O)O[C@H]2CC(=C)[C@H]3CC[C@@](C)(O)[C@@H]3CC12` (some centres undefined), for which the figures for the activity in experiment [1], in experiment [3] and in experiment [4] were -86%, 0% and 3.31%, respectively. Besides, in experiment [2], the activity change, negative = inhibition came out at 1.75%.

For `Cc1c[nH]c2ncnc(N3CCC(CN)(C(=O)Nc4cccc(OC(=O)N(C)C)c4)CC3)c12`, the activity was -12.7% in experiment [1], -59.8% in experiment [3] and -19.2% in experiment [4]. Also, the activity change, negative = inhibition in experiment [2] is -4.87% [at 114 µM].

Take `C=C1C(=O)OC2/C=C(/C)C3=CC(=O)C(C)(CC(OC(=O)/C(C)=C/COC(C)=O)C12)O3` (centres undefined): the results for the activity in experiment [1], in experiment [3] and in experiment [4] were -88.1%, 0.146% and -3.18%, respectively. Also, the activity change, negative = inhibition in experiment [2] came to 0.139% [at 29.8 µM].

Consider `COc1cc2c(cc1-c1c(C)noc1C)ncc1[nH]c(=O)n(C(C)c3ccccn3)c12` (centres undefined), for which the results for the activity in experiment [1], in experiment [3] and in experiment [4] were -17.8%, -29.4% and 0.401%, respectively. Besides, the activity change, negative = inhibition in experiment [2] was found to be 3.12%.

In the case of `CC(C)c1cc2c(N3CCN(C4=NCC(C)(C)S4)CC3)ncnc2s1`, the activity in experiment [1] was -1.24%; in experiment [3], -65.8%; in experiment [4], -7.2%. Moreover, in experiment [2], the activity change, negative = inhibition stood at 0.38%.

Take `N#C/C(=C1\Nc2ccccc2S1)c1ccnc(NCCc2cccnc2)n1`: the activity in experiment [1] is -23.6%; in experiment [3], -43.4%; in experiment [4], -21.8%. The Potency in experiment [2] was 15.2 µM (active).

Regarding `C[C@]12CC[C@@H]3c4ccc(O)c(O)c4CC[C@H]3[C@@H]1CCC2=O`, the activity in experiment [1] was -61.7%; in experiment [3], -14.2%; in experiment [4], -20.6%. The activity change, negative = inhibition in experiment [2] is -3.15%.

On to `C=CC(=O)Nc1ccc2ncnc(Nc3cccc(Br)c3)c2c1`, for which the activity in experiment [1] was -59.2%; in experiment [3] it was -38.9%; in experiment [4] it was -49.9%. The Potency in experiment [2] is 19.2 µM (active).

As to `C=C1C(=O)OC2C1CCC1(C)C(O)CC=C(C)C21` (centres undefined), the figures for the activity in experiment [1], in experiment [3] and in experiment [4] were -60.3%, -3.54% and -2.19%, respectively. Besides, the activity change, negative = inhibition in experiment [2] was -6.03%.

As to `C=C1C(=O)O[C@@H]2C3=C(C)CCC[C@]3(C)CC[C@@]12O`, the activity is -87.7% in experiment [1], -7.46% in experiment [3] and -3.37% in experiment [4]. Moreover, the activity change, negative = inhibition in experiment [2] was -4.1%.

With `Cc1cn(CCN2CCN(c3ccccc3-c3cc(C#N)cc(C(=O)NCCCN4CCCC4)c3)CC2)c2ccccc12`, the values for the activity in experiment [1], in experiment [3] and in experiment [4] were 3.99%, -4.29% and 2.94%, respectively. Further, the activity change, negative = inhibition in experiment [2] is 10.2%.

Turning to `COc1ccc(CCc2nc3c(C)c(-c4c(C)noc4C)c(C)cc3n2CCN2CCOCC2)cc1`, the results for the activity in experiment [1], in experiment [3] and in experiment [4] were 6.34%, -28% and 1.27%, respectively. For the same compound, in experiment [2], the activity change, negative = inhibition came out at 5.22%.

On to `C=C1C(=O)OC2CC(C)C(CCC(C)O)=CCC12` (centres undefined), for which the activity in experiment [1] was -95.7%; in experiment [3], -3.12%; in experiment [4], -3.4%. The activity change, negative = inhibition in experiment [2] is -4.2%.

As for `COc1cc(/C=C2\CCCN([C@@H](C)c3ccc(F)cc3)C2=O)ccc1-n1cnc(C)c1`, the values for the activity in experiment [1], in experiment [3] and in experiment [4] were -8.51%, -25.5% and -13%, respectively. Also, the Potency in experiment [2] was 2.41 µM (active).

As to `CN(C)CCOC(C)(c1ccccc1)c1ccc(Cl)cc1` (centres undefined), the activity in experiment [1] was -7.63%; in experiment [3], -25.2%; in experiment [4], -3.91%. Further, the activity change, negative = inhibition in experiment [2] is -4.69%.

For the compound `COc1ccc(N(C(=O)Nc2c(C)cccc2C)c2cc(Nc3ccc(N4CCN(C)CC4)cc3)ncn2)c(OC)c1`, the figures for the activity in experiment [1], in experiment [3] and in experiment [4] were -5.96%, -36.9% and -7.92%, respectively. Also, the activity change, negative = inhibition in experiment [2] came out at 0%.

Turning to `CCOC(=O)c1cnc2ccc(-c3cncc(NS(=O)(=O)c4ccccc4)c3)cn12`, the activity was -38.9% in experiment [1], -25.7% in experiment [3] and -35.9% in experiment [4]. The Potency in experiment [2] was 42.9 µM (active).

On to `CCn1c2ccccc2c2cc(Nc3ccnc(NCCCN4CCOCC4)n3)ccc21`, for which the figures for the activity in experiment [1], in experiment [3] and in experiment [4] were -20%, -66.6% and -29.8%, respectively. Besides, the activity change, negative = inhibition in experiment [2] is -7.76%.

As for `C=C1C(=O)OC2/C=C(\C)CC/C=C(\C=O)C(OC)C(OC(=O)C(C)CC)C12` (centres undefined), the activity was -70.5% in experiment [1], -2.69% in experiment [3] and -0.332% in experiment [4]. The activity change, negative = inhibition in experiment [2] is -5.12%.

These data come from PubChem BioAssay (NCATS).
